# Results filed as inconclusive are left out. Calls of active or inactive are those of the source. The calls were made as follows, unless noted: active = hit-call score of the fitted dose curve at least 0.9, where 1 is the maximum; inconclusive = response in the unintended direction; inactive = score below 0.9.
# Tests used:
# [1] = IUF_NPC2-5_viability_120hr: Viability Assessment at 120 hours in the Leibniz Research Institute for Environmental Medicine (IUF) Neural Progenitor Cell Migration and Differentiation Assay (NPC2-5) (AID 2284312; active = hit-call score of the fitted dose curve at least 0.9, where 1 is the maximum; inactive = score below 0.9)
# Procedure, shortened: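 Alamar blue resorufin fluorescence read after 5 days of differentiation, with compound present from day 0 and replenished at day 3. Primary hNPC spheres on laminin-coated plates, 37C; seven concentrations plus solvent control, fitted against DMSO.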
# [2] = CCTE_Mundy_HCI_iCellGluta_NOG_NeuriteLength: CCTE's Neurite Outgrowth Assay in iCellGluta cells for Neurite Length, Mundy Lab (AID 2284318)
# Procedure, shortened: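 Automated high-content imaging of betaIII-tubulin (Alexa Fluor-488) and Hoechst-stained cells gave neurite length, normalized to the DMSO baseline.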
# [3] = VALA_TUBIPS_Agonist_TubuleLength: VALA Sciences human iPS-derived Endothelial Tubule Formation (TUBIPS) Agonism Assay (AID 2284311)
# Experimental: VALA_TUBIPS_Agonist is a cell-based, multiplexed assay that uses human iPS-derived endothelial cells (iPSC). Measurements were taken 72 hours after chemical dosing in a 96-well plate.VALA_TUBIPS_Agonist_TubuleLength is the one of two assay components measured from the VALA_TUBIPS_Agonist assay. It is designed to make measurements of tubulogenesis, a form of morphology reporter, as detected with fluorescence intensity signals by HCS Fluorescent Imaging technology. This VALA_TUBIPS1 assay was designed to detect chemical activation of tubulogenesis, i.e. agonism.Data from the assay component VALA_TUBIPS_Agonist_TubuleLength was analyzed at the endpoint, VALA_TUBIPS_Agonist_TubuleLength, in the positive analysis fitting direction relative to DMSO as the negative control and baseline of activity. Using a type of morphology reporter, gain-of-signal activity can be used to understand developmental effects. To generalize the intended target to other relatable targets, this assay endpoint is annotated to the neurodevelopment intended target family, where the subfamily is tubulogenesis.
# (§1) […]
# [4] = VALA_TUBIPS_Antagonist_TubuleLength: VALA Sciences human iPS-derived Endothelial Tubule Formation (TUBIPS) Antagonist Assay (AID 2284313)
# Experimental: VALA_TUBIPS_Agonist is a cell-based, multiplexed assay that uses human iPS-derived endothelial cells (iPSC). Measurements were taken 72 hours after chemical dosing in a 96-well plate.VALA_TUBIPS_Antagonist_TubuleLength is the one of two assay components measured from the VALA_TUBIPS_Antagonist assay. It is designed to make measurements of tubulogenesis, a form of morphology reporter, as detected with fluorescence intensity signals by HCS Fluorescent Imaging technology. This VALA_TUBIPS_Antagonist assay was designed to detect chemical suppression of tubulogenesis, i.e. antagonism.Data from the assay component VALA_TUBIPS_Antagonist_TubuleLength was analyzed at the endpoint, VALA_TUBIPS_Antagonist_TubuleLength, in the positive analysis fitting direction relative to DMSO as the negative control and baseline of activity. Using a type of morphology reporter, loss-of-signal activity can be used to understand developmental effects. To generalize the intended target to other relatable targets, this assay endpoint is annotated to the neurodevelopment intended target family, where the subfamily is tubulogenesis.
# as §1
# [5] = VALA_MIGHUV2_Bcatenin: VALA Sciences human Umbilical Vein Endothelial Cell Migration (MIGHUV) Assay, Nuclear Translocation of beta-Catenin after Recovery (AID 2284315)
# Procedure, shortened: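 Nuclear beta-catenin imaged by immunofluorescence with Hoechst counterstain in fixed HUVEC, 24 h after scratch wounding and chemical addition. Six-point concentration-response in triplicate; activity scored as signal increase over 0.1% DMSO vehicle.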
# [6] = VALA_MIGHUV2_WoundArea: VALA Sciences human Umbilical Vein Endothelial Cell Migration (MIGHUV) Assay, Area of Scratch Wound after Recovery (AID 2284316)
# Experimental: VALA_MIGHUV2_BCatenin is a cell-based, multiplexed assay that uses umbilical vein-derived endothelial cells (HUVEC). Measurements were taken 24 hours after chemical dosing in a 96-well plate.VALA_MIGHUV2_WoundArea is the one of two assay components measured from the VALA_MIGHUV2 assay. It is designed to make measurements of endothelial migration, a form of morphology reporter, as detected with fluorescence intensity signals by HCS Fluorescent Imaging technology. Data from the assay component VALA_MIGHUV2_WoundArea was analyzed at the endpoint, VALA_MIGHUV2_WoundArea, in the positive analysis fitting direction relative to DMSO as the negative control and baseline of activity. Using a type of morphology reporter, gain-of-signal activity can be used to understand developmental effects. To generalize the intended target to other relatable targets, this assay endpoint is annotated to the neurodevelopment intended target family, where the subfamily is migration.
# Cells were seeded on 384-well microplates (day-0) at a density of 9000 cells per well for detection of wound area recovery or 4000 cells per well for detection of beta-catenin (CTNB) immunoreactivity and incubated in Endothelial Cell Growth Medium (CAI, San Diego; catalog 211-500). After 24 hours of culture, the HUVEC plates were scratched using a custom scratch head with the Bravo liquid handling system. […]
# IYD (gene 389434) = assay: CCTE_GLTED_hIYD: CCTE's human Iodotyrosine Deiodinase (xIYD) Inhibition Assay, Great Lakes Toxicology and Ecology Division (GLTED) Lab (AID 2284317);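 also: cell-free human IYD enzyme made in baculovirus insect cells; iodide freed from monoiodotyrosine measured by cerium arsenite color change at 420 nm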
# Procedure, shortened: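 In the IYD assay, iodide released from MIT by insect-cell-expressed human enzyme was quantified after 3 h via Sandell-Kolthoff rate at 420 nm, with plate-wise normalization to MNT and solvent controls.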
# [7] = CCTE_Deisenroth_5AR_NBTE_donor: CCTE's 5alpha-reductase NanoBRET Target Engagement Assay […], Deisenroth Lab (AID 2284319; active = hit-call score of the fitted dose curve at least 0.9, where 1 is the maximum; inactive = score below 0.9); conditions: actives raise or lower the signal
# Procedure, shortened: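 HEK293T cells transiently expressing SRD5A2-NanoLuc, exposed 5 h to chemicals (8 points, 10 nM - 29.9 uM), with testosterone tracer for the final 2 h. Donor luminescence at 460 nm read after Nano-Glo substrate plus extracellular NanoLuc inhibitor; bidirectional fit versus DMSO.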
# [8] = CCTE_Deisenroth_5AR_NBTE_acceptor: CCTE's 5alpha-reductase NanoBRET Target Engagement Assay - Autofluorescence Screen, Deisenroth Lab (AID 2284321; active = hit-call score of the fitted dose curve at least 0.9, where 1 is the maximum; inactive = score below 0.9;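 also: compound fluorescence in the acceptor channel under 460 nm excitation flags autofluorescence artifacts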); conditions: actives raise or lower the signal
# Experimental: CCTE_Deisenroth_5AR NBTE (5alpha-reductase NanoBRET Target Engagement Assay) is a cell-based, single-readout assay that uses HEK293T, a human kidney cell line, with measurements taken at 5 hours after chemical dosing in a 384 well plate. This assay includes a primary and secondary screen as well as an autofluorscence screen.CCTE_Deisenroth_5AR NBTE_acceptor is one of four assay components measured from the CCTE_Deisenroth_5AR NBTE assay. It is designed to make measurements of resonant fluorescence generated by bioluminescent energy transfer to a target fluorophore, as detected by fluorescence intensity emission signals using spectrometry technology.Data from the assay component CCTE_Deisenroth_5AR NBTE_acceptor was analyzed into 1 assay endpoint. This assay endpoint, CCTE_Deisenroth_5AR NBTE_acceptor, was analyzed with bidirectional fitting relative to DMSO as the negative control and baseline of activity. Using a type of inducible reporter, gain or loss-of-signal activity can be used to understand changes in the acceptor fluorescence as related to 5alpha-reductase catalytic function. Furthermore, this assay endpoint can be referred to as a secondary readout, because this assay has produced multiple assay endpoints where this one serves an artifact detection function.
# Chemicals from the blinded ToxCast library were diluted 1000-fold in DMSO to an assumed nominal concentration of 100 uM. Samples were scanned in three independent runs (n=3) on a multi-mode plate reader at a fixed excitation wavelength of 460 nm with emission filter set at […]. For reference, tracer was included at DMSO-solubilized concentrations of 100 uM (the top tested concentration for each test chemical) and 600 nM (the final working concentration of the tracer probe).
# [9] = VALA_MIGHUV2_CellCount: Viability Assessment in the VALA Sciences human Umbilical Vein Endothelial Cell Migration (MIGHUV) Assay, Area of Scratch Wound after Recovery (AID 2284314)
# Procedure, shortened: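 Viability read-out: Hoechst-stained nuclei counted by fluorescence imaging after a 24 h recovery period in fixed, scratched HUVEC plates. Compound was dosed within 30 min of scratching at six concentrations (triplicate); DMSO at 0.1 % served as baseline.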
compound,measurement,setting,value
Cc1nn(C)c(Oc2ccccc2)c1C=NOCc1ccc(C(=O)OC(C)(C)C)cc1,outcome,[1],inactive
same,AC50,[2],0.353 µM (active)
CSC(=O)c1cccc2nnsc12,outcome,[1],inactive
S=C(S)NCCNC(=S)S.[Mn+2].[S-]C([S-])=NCCN=C([S-])[S-].[Zn+2],outcome,[3],inactive
same,outcome,[1],inactive
same,outcome,[4],inactive
same,outcome,[5],inactive
same,outcome,[6],inactive
same,outcome,[2],inactive
CCOC(=O)C(C)Oc1ccc(Oc2nc3ccc(Cl)cc3o2)cc1 (stereo not given),outcome,IYD (gene 389434),inactive
CCN(CC)C(=O)c1cccc(C)c1,outcome,[1],inactive
same,AC50,[2],50.5 µM (active)
O=C(O)c1ccccc1,outcome,[1],inactive
same,outcome,[7],inactive
same,outcome,[8],inactive
CC(C)(c1ccc(O)cc1)c1ccc(O)cc1,outcome,[3],inactive
same,outcome,[1],inactive
same,outcome,[4],inactive
same,outcome,[9],inactive
same,outcome,[5],inactive
same,outcome,[6],inactive
same,outcome,IYD (gene 389434),inactive
CCCN(CCC)C(=O)SCC,outcome,[1],inactive
same,outcome,[2],inactive
CC(C)CCCCCCc1ccc(O)cc1,outcome,[3],inactive
same,outcome,[4],inactive
same,outcome,[9],inactive
same,AC50,IYD (gene 389434),48.4 µM (active)
same,outcome,[7],inactive
same,outcome,[8],inactive
CC1(C)C(C=C(Cl)Cl)C1C(=O)OCc1cccc(Oc2ccccc2)c1 (stereo not given),outcome,[7],inactive
same,outcome,[8],inactive
S=C([S-])NCCNC(=S)[S-].[Mn+2],outcome,[1],inactive
O=C(Nc1ccc([N+](=O)[O-])cc1Cl)c1cc(Cl)ccc1O,outcome,[7],inactive
same,outcome,[8],inactive
N[C@@H](Cc1cc(I)c(Oc2ccc(O)c(I)c2)c(I)c1)C(=O)O,outcome,[3],inactive
same,outcome,[4],inactive
same,outcome,[5],inactive
C#CCOC(=O)[C@@H](C)Oc1ccc(Oc2ncc(Cl)cc2F)cc1,outcome,[1],inactive
same,AC50,[2],22 µM (active)
